# Reference: PubChem BioAssay AID1159506 (National Center for Advancing Translational Sciences (NCATS), 2015)
# The full ranking holds about 59,000 sequences; the median of the read-out is about -0.00055, and the lowest 2% start at about -2. The entries come from a sample that favours the lowest values as a whole.
# Experiment: Identification of proteins required for the processing of the EWS-FLI1 nascent transcript;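 also: robust z of luciferase light less the median z of siRNAs with the same seed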
# Settings: TC32 Ewing sarcoma NR0B1-luc vs CMV-luc (EWS-FLI1 target promoter against control promoter), 48 h; screened at 20 nM (by protocol)
# Procedure: Ewing sarcoma (ES) cells depend on the EWS-FLI1 fusion transcription factor for cell survival. Using an assay of EWS-FLI1 activity and genome-wide siRNA screening we have identified proteins required for the processing of the EWS-FLI1 nascent transcript. Parallel genome-wide siRNA-mediated RNAi screens were conducted in Ewing sarcoma TC32 cell lines expressing a luciferase (luc) reporter protein driven by either the promoter of the EWS-FLI1 target gene NR0B1 (TC32-NR0B1-luc) or the CMV promoter (TC32-CMV-luc). Luciferase activity was assessed 48 hours post siRNA-transfection.
# Twenty microl of serum-free media containing Lipofectamine RNAiMax (0.05 microl) was added to wells containing siRNA (0.8 pmol). Lipid and siRNA were allowed to complex for 45 min at ambient temperature before addition of 600 cells in RPMI-1640, 20% FBS to yield final transfection mixtures containing 20 nM siRNA in RPMI-1640, 10% FBS. Luciferase expression was measured using OneGlo (Promega, Madison, WI). The genome-wide screening campaign was conducted using Ambion's human genome library version 4.1 (Ambion, Austin TX). This library targets approximately 21000 human genes, three siRNAs per gene. Each siRNA is arrayed in an individual well of a 384-well plate. Parallel transfections were conducted in TC32-NR0B1-luc and TC32-CMV-luc cell lines and luciferase expression (OneGlo, Promega) was assayed 48 h later on a PerkinElmer Envision 2104 Multilabel plate reader (PerkinElmer, Waltham, MA). Qiagen's AllStars Negative control was incorporated on all screening plates for normalization (16 wells per plate). Qiagen, Germantown, MDsiGL4 was incorporated as a positive transfection control (16 wells per plate) on all plates. […] The raw luciferase data for the NR0B1- and CMV-luc screens were normalized and z-score-MAD transformed using standard methods (Chung et al., 2008). The miRNA-like seed sequence of every siRNA was determined and the median z-score for all siRNA sequences with the same seed sequence was calculated. This z-score was subtracted from the z-score associated with each siRNA with that seed sequence to generate a seed-adjusted z-score value (Z) that was used when the results for the three siRNAs corresponding to each gene were compared (Marine et al., 2012)
row,Sequence,seed-corrected z-score
1,UUAUUGACACUUGUUCAAG against COX7A1,0.106
2,AGCUUGUAAACACUUCUGC against RGN,-2.52
3,UCAGUUUGCAAUUAGGCAG against LOC113230,0.933
4,AGAAGGAACAUGCGUGCAG against TTC34,1.38
5,AUCGAUUUUAAUGAACCGC against RPS4X,1.4
6,UCGGUUGAAACAUUUGUGG against IPO11,0.941
7,UAACCUCCAUCCGAGGUGG against INHA,-0.1
8,UAACAGCGAAUUCCAAGGC against ZBTB12,-2.07
9,UCGGUGUUCACGUAGCCCU against SYNGR3,-0.68
10,UAUCAUAUGAUGCAUAAGC against ANGPTL5,0.711
11,UCCAUCGUCAAUGUUAUCC against HNRNPH3,-5.45
12,UCCGUCGUCAGAAAGAUGC against DGCR2,0.0908
13,AUGGAUCCAAUUUGAGUUU against NR2F2-AS1,1.74
14,UUCUCGAUCAUCCUGAUCU against BGN,-3
15,UCGGUUGCGAAUCAGAAUC against NOTCH2,-2.01
16,UCCUUGUCCACAUGGAGAC against CREBZF,-1.01
17,UUGCGUUCCACAUGUUGAC against PRDM7,-9.3
18,UUCUGUAUUCUUCAGCGUG against OR4C16,-0.379
19,AACAUAAGAGAGACAAUGC against SYVN1,0.102
20,UGCCUUUGGAGGAUCUGCG against HLA-F,-0.923
21,UUCUUUUAUUGCCUCGGGU against KISS1,0.198
22,AAGUUUAUGGACAAUUUCC against SMYD5,0.313
23,UCAGGGCAUAGAUAAGUGG against OR10W1,-2.86

row,Sequence,seed-corrected z-score
1,UAAUCAAUCAUAGAGAUAG against GSTO1,0.0812
2,UCAGGUAGAGCAUAGCUUG against SPX,-1.13
3,UCUGUGUCCACAGAGCCGU against GPR78,-2.26
4,UUAUCUGUGAGAGCAAUUA against LOC728752,-1.23
5,UUGUCUUUCCGGCUAAAGC against ZFP64,-1.36
6,UCUGUUCGAAAGUCAAAGC against SRBD1,-0.955
7,UAUGUACAGAGACACCAGG against MC5R,-2.92
8,AAGCAUGUUGGUAACCUCG against PLA2G3,-2.04
9,AUAGGGAUCUGAAAGUCCG against SYT4,0.582
10,UGAUCCAUGGGUUCGAUCC against ROCK2,-0.007
11,AGAGUUAAAACUGGAGGCG against POU2F3,0.349
12,UAACUUUGUCUUUGGAUUC against SETD9,1.15
13,UAUCUUAUUUCAUCGUUUC against PTGS1,-0.545
14,UGUCAUCCCAUCAAUGACU against PPIC,-0.679
15,UUCAGUUUAAAAUCGUUUC against CENPL,0.133
16,UUUCUUAGGGAACCAGUUG against TAGLN2,-0.282
17,UGAACGUCCCGUCUGAGUG against SCT,-0.424
18,UUAGAGUCAUGCAUGAGGG against MROH7,-0.225
19,UUAGCAAGCAUCCUUUCGC against LTN1,-0.45
20,UUUGGGCCUGCUGAAAUUG against RNF148,0.493
21,UUGCAAUGCAUGGUGCACC against FAM136A,-1.35
22,UUUGCUCCCUUCACUCUGC against DVL1,0.689
23,AUUCUUAUCCAUCCGAUCC against CTTN,-0.272

row,Sequence,seed-corrected z-score
1,AUAGAUCCUAAAGAACUGG against GPR141,-0.531
2,UAGAUGUUGACGCCCAUGG against MRPL54,0.63
3,UAUCGAAGAUAAAUCAGCC against SLC7A11,0.269
4,UUUUCGAGGACAUUGACUG against FMN1,0.159
5,UUGUCGUUCAGCAAACUCC against ASCC2,-2.07
6,UCAGGUUUAAGAGGUAUGC against TRAM2,0.485
7,UCACGUGUAAAGGAUCACG against RTN4IP1,0.0887
8,AAUUUCUCCAGAAUCUAUG against TENM4,-2.16
9,UUUGUCCUUAGUAAUGAAU against HOXA13,-0.568
10,AAAUAGACAAAUAGGAUCC against PSMD12,-2.98
11,AGGGUUGACAUGGAACUGC against FITM1,0.313
12,UAUUAUUAAAGUGAGAUGG against SNCA,0.375
13,UACGAUGUCACCUAUAUUG against CSMD2,-0.00124
14,UGUUCAACGAGGGUAUAGC against ZNF416,0.828
15,UACACUAGCAUUGCACUCC against ARHGEF19,0.989
16,AAGCUUUUUAUUGGAGUUC against ZNF852,1.01
17,AAAGAGGUGAUAGAGCACG against PAQR4,-1.03
18,UUGACUACCAGGAAAGGCU against KRT86,-0.062
19,AGAGCACUGAGUAGAAUGC against MFSD9,-1.44
20,AAAGUCAUCAGCAAUUUGG against OR10G8,-1.41
21,AUCCUUCUUGAAGUCGGCG against OAF,2.26
22,UCAGGGUUAGAGGUAGUGG against SMCR8,0.401
23,AUGUUUUCGCUGGAGUUGG against SSBP4,0.9

row,Sequence,seed-corrected z-score
1,UUCACAACAGGGUGGAGCC against FAM110A,-0.481
2,UUCUGAUCCUGGAUGUUGC against R3HDM1,0.205
3,UAUGUACAUGCAGCAGGCC against PVRL4,-0.603
4,AUGUUGCCCACGUCCUUGG against RABIF,-3.06
5,UUUGCAGGUAGAAUUAAGG against B3GALT5-AS1,-2.65
6,UUGGUCUAGACUACUCUCC against KRT5,-0.431
7,UUCUGGAUUCUUGACCGCU against KRBOX4,0.0382
8,GAGCCGAACACCACUAUGG against SYNGR1,-0.617
9,UUAGCUUCCUCCAAAAUGC against LOC342293,1.1
10,UCUGUUCCAAGGCACUAUC against NFE4,0.0636
11,UUGCGGUAGACGAUGAUGC against ADAM8,-1.99
12,UUUUCUCUCGUAUUAAUUG against GSDMB,0.329
13,UUAUCGAUGUCUUCGUGCC against GCK,-0.301
14,AUCCAUCAAAGCGAUAUUC against GBE1,-1.06
15,UCUGGUUUUUGUACCCGCC against LOC403323,-0.673
16,UUUGCGAUGUUCCUCUUCC against GOLIM4,0.684
17,UUAUUAGAGAGAAAAGCAC against PRAC1,0.7
18,UUGGUAAACAUCUCCAGGC against TRIM63,1.24
19,UUACUUUGUAGAUACAACA against FAM201A,-1.74
20,UAUAGGUAAGGAUUUCUGC against KRTAP9-2,-0.397
21,UCUCCAACCAAUUGCCUCC against LOC200726,-0.147
22,AAGACUUUCAGACAUUUGU against ZNF181,-0.276
23,AAAGGUACUUUACCAGAUG against MTX2,0.416

row,Sequence,seed-corrected z-score
1,UCAUGGGACGGCAUAACUG against SPDYE3,-0.601
2,AAAUGUACCAAUACGUAGU against TMEM107,-2.13
3,GAAUGUUCAUGUGAAAUGC against ZNF365,1.68
4,UCGGUAUUCAAACCCUUCG against HIRA,0.423
5,UACUUUACAACAUAUGGGC against STK3,-0.0972
6,UCGCUGAUUAGCUUUCUCC against CUX2,0.0999
7,UAAUGUACAUCUCUCGUCC against CNGA1,-2.2
8,UUCCAGCACAUAUCGACUC against TMEM8B,-2.4
9,AACCUGUCAAUUAUCACUG against EBF1,0.337
10,ACAUCCUUAAGAAAUAUGG against PLEKHA2,-0.563
11,UUCAGUUGUGAUAAGUUGC against TLR6,-0.0452
12,UCAAGAGAAUUCUGUAAUC against C5orf60,-0.0754
13,UACUUGGACAAGUCCAAGA against LSM7,0.593
14,UACCACAUUACACUCGUCU against NPM3,0.156
15,UUCCUUCUUAGGUUUCUUC against LRRC59,0.83
16,UUGAUAUUUGUGAAUCUCC against FERMT1,-0.474
17,UUUCCGUCUGUCUUCUUCC against DCAF4,0.00663
18,UUGGGUAAAAGACAGUUGA against TKT,-0.555
19,UGUCUAAUAAGGCCUGAGC against ZFP3,-0.177
20,UUCUUGACGUGCUUCAUUC against SCO1,-0.488
21,UUAAUGGGAAGUUCUGGUG against ALG8,-0.153
22,AUCCCUUCAAUGGCCAUCC against ECHDC2,-0.995
23,UUCCAGUUGAGUGGUGUCC against SLA2,-2.67

row,Sequence,seed-corrected z-score
1,UUCCUUGAUAGGUAUGUAU against LOC388813,-0.0267
2,UCUCAUACUUCCCAUGCCC against LSP1,-0.209
3,UGUUUAGUAGCAGAUCUCC against PSMD6,-2.83
4,AUGGUGAAGACGUAGUUGC against CACNA1H,-1.21
5,UUCUUGAUCUUGGAUCUUU against DLX5,-0.846
6,UGGGUAUACAGUCAUCAUC against SLC38A9,-2.9
7,UAAUUGAGUUUCUAAAGUG against CDKAL1,-0.809
8,UCAAUGCAAAGGAACACUC against ARFGAP3,-0.0755
9,AUGUGGGUAAAAACUUGCU against NGRN,-2.09
10,UAUCUUCACUGGGUUCAUG against IRF6,2.07
11,AGCAGGAUAAAAACGAUCU against TMC4,0.756
12,UGUUUUAACUGCUGUAUCC against RP9,0.734
13,UUUUCUGCAGCUUUAAGGG against IL17C,1.34
14,AGUUCAUUAAAUAAGGUCC against TMEM33,0.17
15,AAGUGGAACACUCAAGUCC against ZNF471,-1.03
16,UAUAUAUCGUGCUUGAUAC against RIPK2,0.0696
17,UAGCUUCGAAUAAACAUCC against FAM3D,-4.22
18,AGGCUGAUGACUCCUAUCC against SSTR3,0.317
